# Screening results (PubChem)
# This is a sample that favours compounds with a hit; in the whole collection about 9.6% have one here.
# Cav3 T inh: blocks human Cav3.2 T-type calcium channel | Cav3.2-expressing cells, Fluo-4 calcium fluorescence FDSS; stronger effect = lower value | B-score at 10 µM | 100,000 compounds, 4% hits;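 active means single-dose well whose peak fluorescence ratio is a statistical outlier from its plate by either plate-standardised score or position-corrected B-score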
# PLAP activator: activates human placental alkaline phosphatase; 96,000 compounds, 1.2% hits; activation fold at 20 µM; purified PLAP enzyme, luminescent substrate read-out; stronger effect = higher value; AID 696; in the data active means activation fold above about 2
# Target sequence (P05187 whole entry, looked up): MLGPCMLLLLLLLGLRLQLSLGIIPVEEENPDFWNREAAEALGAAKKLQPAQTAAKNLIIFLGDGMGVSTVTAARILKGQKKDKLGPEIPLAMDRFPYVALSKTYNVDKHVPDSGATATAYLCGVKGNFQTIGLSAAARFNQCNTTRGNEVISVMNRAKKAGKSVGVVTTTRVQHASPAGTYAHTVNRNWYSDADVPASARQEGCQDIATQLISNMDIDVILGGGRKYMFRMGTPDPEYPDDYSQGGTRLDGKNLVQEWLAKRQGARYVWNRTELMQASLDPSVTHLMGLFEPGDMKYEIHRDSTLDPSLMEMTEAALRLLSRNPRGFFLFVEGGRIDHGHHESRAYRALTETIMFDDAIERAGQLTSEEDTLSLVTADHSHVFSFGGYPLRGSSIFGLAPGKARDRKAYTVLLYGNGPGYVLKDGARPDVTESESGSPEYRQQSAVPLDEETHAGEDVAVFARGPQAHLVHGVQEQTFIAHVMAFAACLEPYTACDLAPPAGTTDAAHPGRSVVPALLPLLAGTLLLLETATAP
# PostGolgi ctrl: yeast control strain growth, post-Golgi counter-screen; efflux-deficient yeast background strain, growth absorbance A615, 16 h; inhibition, % at 10 µM; 98,000 compounds, 5% hits
# DAT uptake mod: human DAT dopamine uptake with cocaine, either direction; LLC-PK1 hDAT cells, [14C]-dopamine uptake with cocaine IC80; actives deviate in either direction; B-score at 10 µM; 110,000 compounds, 1.3% hits; AID 449768;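 active means Z score or B-score, a plate-position-corrected score, falls beyond the plate's 99.7% confidence bounds, in either direction; inactive means both scores lie inside the 99.7% bounds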;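 further: scored against the spread of the other compound wells on the same plate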
# PostGolgi yeast: growth inhibition of a yeast mutant, post-Golgi transport screen; inhibition, % at 10 µM; post-Golgi transport phenotypic cell assay; 98,000 compounds, 0.9% hits;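 further: yeast cells grown in 1536-well plates; yeast grown about 18 h at 30C before absorbance read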
# Numbers without * were called inactive; . = no result given. Unless noted, no stated cut-off is given here; in the data, active means inhibition above about 30%; inactive means the rest.
SMILES,Cav3 T inh,PLAP activator,PostGolgi ctrl,DAT uptake mod,PostGolgi yeast
Cc1ccc2[nH]c(=O)c3cc(C(=O)N(CCCOC(C)C)Cc4ccco4)sc3c2c1,-1,1.4,14,0.029,5
CS(=O)(=O)N(CC(=O)N1CCN(c2ccccc2)CC1)c1ccccc1Cl,0.61,.,.,0.33,.
O=C(Nc1ccc(F)cc1)N(CCCN1CCOCC1)Cc1cc2cc3c(cc2[nH]c1=O)OCCO3,0.5,1.7,40*,-0.024,2
COC(=O)[C@H]1C[C@H]1[C@@H](NC(=O)c1ccc[nH]1)c1ccccc1,-0.85,.,.,1.1,.
COc1ccc2cc(Br)ccc2c1CC(=O)NC1CC(C)(C)NC(C)(C)C1,0.12,1.3,4,0.13,2
Cc1ccc(-c2nc3cnccn3c2Nc2ccc3c(c2)OCCO3)o1,-2.4,0.8,12,0.22,5
Cc1ccc(N(CC(=O)N2CCc3ccccc32)C2=NC(=O)CS2)cc1,-4.3*,1.5,5,0.49,0
Cc1ccccc1OCC(=O)N/N=C/c1ccc(Sc2nc3ccccc3s2)o1,-6.8*,1.5,12,0.026,1
Cc1scc(C(=O)Nn2cnnc2)c1-c1ccccc1,0.5,1.6,33*,-0.15,-10
O=C(NCc1cccc(Cl)c1)c1cnccn1,-2.3,1.4,7,-0.089,1
CN(CC(=O)Nc1nc2ccccc2s1)S(=O)(=O)c1ccc(Cl)cc1,-1.2,0.9,31*,0.25,2
CCOC(=O)N1CCC(NC(=O)c2cc(C)c3c(C)nn(-c4ccccc4)c3n2)CC1,0.65,1.1,4,1,-14
C[C@@H](C(=O)NCc1ccccc1)N1C(=O)C2CC=CCC2C1=O (stereo not given in full),-0.072,1.4,6,0.028,1
Cc1nc2c(cnn2-c2ccccc2Cl)c(=O)n1-c1ccc(C(C)C)cc1,-6.2*,1.2,15,0.98,5
CCCCC(c1nnnn1CC1CCCO1)N1CCN(c2cc(Cl)ccc2C)CC1 (stereo not given),-5.3*,1.5,31*,-0.39,1
O=C(CSc1nnc2ccccn12)Nc1ccccc1C(=O)NC1CC1,-0.76,1,4,0.32,5
Cc1nc2sc(C(c3cccs3)N3CCN(c4cccc(Cl)c4)CC3)c(O)n2n1 (stereo not given),-1.7,.,48*,1.9,-1
CCOc1ccccc1NC(=O)C(=O)/C=C(\O)c1cc(OC)ccc1OC,-9.6*,1.5,28,0.86,8
COc1ccc(C(=O)OCn2nnc3ccccc3c2=O)cc1OC,0.53,1,4,0.44,14
CCN1C(=O)c2ccccc2S(=O)c2ccc(C(=O)NCCCN3CCCC3=O)cc21 (stereo not given),1.2,1,5,-0.031,0
CC12CCC(C(=O)NCc3ccc4c(c3)OCO4)(OC1=O)C2(C)C (stereo not given),0.63,0.9,33*,-0.78,10
Cc1oc(-c2ccc(Cl)cc2)nc1CN1CCC(C(=O)N2CCc3ccccc3C2)CC1,.,1.5,7,2.6*,-2
CCN(CC)c1cccc(OC2=NS(=O)(=O)c3ccccc32)c1,0.85,1.2,24,0.68,7
Cc1cccc(N2CCN(CC(=O)Nc3nccs3)CC2)c1C,-6.3*,2.3*,1,0.85,39*
O=S(=O)(c1ccc2c(c1)OCCO2)N(Cc1ccc(F)cc1)Cc1nnc(-c2cccs2)o1,-3.5,1.1,35*,-0.59,-4
SMILES,Cav3 T inh,PLAP activator,PostGolgi ctrl,DAT uptake mod,PostGolgi yeast
O=C(/C(=C/c1ccc(Cl)cc1)c1nc2ccccc2[nH]1)c1cccs1,-1.8,1.3,101*,0.83,104*
O=C(COc1ccccc1Br)NCc1ccccn1,0.5,0.8,32*,-2.3,-6
O=C(COc1ccc(F)cc1Br)NCc1ccccn1,0.24,1.1,2,0.87,6
CCCS(=O)(=O)C(=C(Nc1ccccc1)Nc1ccccc1)S(=O)(=O)CCC,-0.9,1.1,5,0.071,6
N=c1c2c(n(Cc3ccccc3)c3c1CCC3)CCC2,-0.58,0.6,6,-4.2*,-6
COc1ccc(N(C)C(=O)c2ccc3nc(-c4ccccc4)c(-c4ccccc4)nc3c2)cc1,-8.8*,1.4,10,0.91,-2
CCN(C1CCCCC1)S(=O)(=O)c1cc(C)ccc1OC,-3.2,1.4,11,1.8,-3
Cc1nn(C(C)(C)C)c(OC(=O)c2cccs2)c1Sc1ccccc1,-5.2*,1.2,14,2,-8
CC1(C)CC(=O)C2=C(C1)OC(N)=C(C#N)[C@@]21C(=O)N(CC(N)=O)c2ccccc21,-2.2,1.2,5,0.65,6
O=C1C(=O)c2c(C(=O)c3ccccc3)coc2-c2ccccc21,-2.2,0.9,45*,0.37,59*
Cc1ccc(C2N(C)c3ccccc3-c3nc4ccccc4n32)o1 (stereo not given),-5.4*,1.6,24,0.072,2
COc1ccc([C@@]2(O)c3c(ccc(CC=C(C)C)c3O)NC(=O)[C@@H]2OC)cc1,-2.5,.,.,1.5,.
Cc1cccnc1Nc1nc(-c2ccc(O)cc2)cs1,-0.42,1.3,24,4.6*,1
CCOC(=O)N1CCC(NC(=O)C2CCCN(S(C)(=O)=O)C2)CC1 (stereo not given),-2,1,36*,-0.63,3
CCCCn1c(=N)n(CC(=O)c2ccco2)c2ccccc21,.,0.9,11,0.026,9
O=C(Cn1nc(Cc2cccnc2)c2ccccc2c1=O)NCc1ccc(F)cc1,0.09,1.3,-1,-0.35,-5
COc1ccc(-n2c(Cc3cccn3C)nnc2SCC(=O)NC2CCCC2)cc1,0.28,1.5,8,-0.71,8
CC(C)(C)C(=O)Nc1ccc(N2CCCC2)cc1,0.21,1,19,-0.47,-6
COc1ccc(C(=O)CSc2nnc(-c3ccccn3)n2Cc2ccco2)cc1,-1.7,1.3,35*,1.1,2
CCOC(=O)N1CCN(CC(=O)Nc2ccc(Oc3ccccc3)cc2)CC1,-0.066,1.7,32*,-0.16,4
CCc1ccc2nc(SCC(=O)N3CCCCC3)c(C#N)cc2c1,-0.91,.,.,-0.061,.
O=C1OCCC1Sc1nc(-c2ccccc2)cs1 (stereo not given),0.041,1.1,-5,1.2,-5
O=C(Nc1cccnc1)c1ccc2c(c1)C(=O)N(Cc1cccnc1)C2=O,0.029,1.1,30*,0.7,28
O=C(c1ccc(N2CCCCC2)c([N+](=O)[O-])c1)N(Cc1ccccc1)c1ccccn1,-4.5*,1.1,10,-0.34,4
CCCNC(=O)C(Cc1ccccc1)NS(=O)(=O)c1ccc2c(c1)CCC(=O)N2 (stereo not given),-0.77,0.8,6,-2.2*,0
O=C(O)CSc1nc2ccccc2[nH]1,-0.091,0.9,-3,-0.32,20
COCCCNC(=O)c1cc2c(=O)n(C)c3ccccc3c2n1C,-0.55,1.1,39*,-0.22,22
